How the values were obtained:
[1] = target: T1, CDK6/cyclin D3 (Homo sapiens) (UniProt P30281+Q00534); details: at 1 µM
[2] = target: T1, CDK6/cyclin D3 (Homo sapiens); details: at 10 µM
[3] = target: T2, Cyclin-dependent kinase 7/ cyclin H (Homo sapiens) (UniProt P51946+P50613); details: at 10 µM
[4] = target: T3, Cyclin-dependent kinase 5/CDK5 activator 1 (Homo sapiens) (UniProt Q00535+Q15078); details: at 10 µM
[5] = target: Casein kinase I isoform delta (Homo sapiens) (UniProt P48730); details: at 1 µM
Sequence of Casein kinase I isoform delta (Homo sapiens) (P48730 whole entry, looked up, canonical isoform): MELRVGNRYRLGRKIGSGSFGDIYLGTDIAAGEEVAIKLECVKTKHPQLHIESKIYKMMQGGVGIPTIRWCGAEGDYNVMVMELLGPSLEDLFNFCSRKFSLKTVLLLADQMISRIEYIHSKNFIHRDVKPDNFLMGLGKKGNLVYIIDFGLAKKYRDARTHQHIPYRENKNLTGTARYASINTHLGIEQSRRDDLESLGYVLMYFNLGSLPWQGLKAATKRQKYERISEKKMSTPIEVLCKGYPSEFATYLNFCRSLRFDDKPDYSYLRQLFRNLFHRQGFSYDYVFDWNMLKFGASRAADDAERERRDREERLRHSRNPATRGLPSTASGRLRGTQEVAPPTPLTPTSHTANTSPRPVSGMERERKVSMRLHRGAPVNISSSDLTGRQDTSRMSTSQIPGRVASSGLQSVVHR

[6] = target: Casein kinase I isoform delta (Homo sapiens) (UniProt P48730); details: at 10 µM
[7] = target: T4, CDK3/cyclin E (Homo sapiens) (UniProt P24864+O96020+Q00526); details: at 10 µM
T4 sequence (O96020 whole entry, looked up): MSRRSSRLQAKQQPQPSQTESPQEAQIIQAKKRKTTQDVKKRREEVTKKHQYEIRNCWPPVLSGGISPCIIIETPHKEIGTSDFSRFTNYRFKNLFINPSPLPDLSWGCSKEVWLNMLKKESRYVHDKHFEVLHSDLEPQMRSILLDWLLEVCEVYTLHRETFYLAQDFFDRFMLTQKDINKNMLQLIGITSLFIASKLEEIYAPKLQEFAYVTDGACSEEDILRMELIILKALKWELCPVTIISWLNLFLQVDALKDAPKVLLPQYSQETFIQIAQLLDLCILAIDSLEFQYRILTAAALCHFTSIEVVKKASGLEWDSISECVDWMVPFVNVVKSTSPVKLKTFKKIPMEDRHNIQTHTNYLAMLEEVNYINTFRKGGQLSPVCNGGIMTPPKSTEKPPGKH
T4 sequence (P24864 whole entry, looked up): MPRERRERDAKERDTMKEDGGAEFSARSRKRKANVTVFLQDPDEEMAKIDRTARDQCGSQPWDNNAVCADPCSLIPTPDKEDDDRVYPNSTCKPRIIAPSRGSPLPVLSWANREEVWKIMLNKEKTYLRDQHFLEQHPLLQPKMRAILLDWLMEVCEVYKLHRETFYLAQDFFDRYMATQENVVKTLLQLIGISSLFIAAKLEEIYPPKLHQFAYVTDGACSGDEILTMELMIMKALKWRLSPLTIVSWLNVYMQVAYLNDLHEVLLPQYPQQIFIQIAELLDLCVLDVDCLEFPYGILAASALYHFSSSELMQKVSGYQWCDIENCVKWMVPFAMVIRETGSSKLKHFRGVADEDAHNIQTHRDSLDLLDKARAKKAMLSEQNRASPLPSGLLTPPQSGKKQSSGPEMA
T4 sequence (Q00526 whole entry, looked up): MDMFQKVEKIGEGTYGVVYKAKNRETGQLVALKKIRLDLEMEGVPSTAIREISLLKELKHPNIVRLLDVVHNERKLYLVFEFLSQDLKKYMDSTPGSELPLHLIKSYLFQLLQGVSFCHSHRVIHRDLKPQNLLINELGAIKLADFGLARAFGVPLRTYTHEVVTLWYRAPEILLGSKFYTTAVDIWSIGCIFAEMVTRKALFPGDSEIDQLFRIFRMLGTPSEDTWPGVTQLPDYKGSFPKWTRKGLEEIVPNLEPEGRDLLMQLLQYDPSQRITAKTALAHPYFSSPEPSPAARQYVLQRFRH

[8] = target: T3, Cyclin-dependent kinase 5/CDK5 activator 1 (Homo sapiens); details: at 1 µM
[9] = target: T3, Cyclin-dependent kinase 5/CDK5 activator 1 (Homo sapiens); details: at 1 µM; remark: listed apart in the source
[10] = target: T3, Cyclin-dependent kinase 5/CDK5 activator 1 (Homo sapiens); details: at 10 µM; remark: listed apart in the source
[11] = target: T2, Cyclin-dependent kinase 7/ cyclin H (Homo sapiens); details: at 1 µM
[12] = target: T5, CDK9/cyclin T1 (Homo sapiens) (UniProt O60563+P50750); details: at 1 µM
[13] = target: T5, CDK9/cyclin T1 (Homo sapiens); details: at 10 µM
[14] = target: T6, Serine/threonine-protein kinase Chk1 (Homo sapiens) (UniProt O14757); details: at 1 µM
T6 sequence (whole entry): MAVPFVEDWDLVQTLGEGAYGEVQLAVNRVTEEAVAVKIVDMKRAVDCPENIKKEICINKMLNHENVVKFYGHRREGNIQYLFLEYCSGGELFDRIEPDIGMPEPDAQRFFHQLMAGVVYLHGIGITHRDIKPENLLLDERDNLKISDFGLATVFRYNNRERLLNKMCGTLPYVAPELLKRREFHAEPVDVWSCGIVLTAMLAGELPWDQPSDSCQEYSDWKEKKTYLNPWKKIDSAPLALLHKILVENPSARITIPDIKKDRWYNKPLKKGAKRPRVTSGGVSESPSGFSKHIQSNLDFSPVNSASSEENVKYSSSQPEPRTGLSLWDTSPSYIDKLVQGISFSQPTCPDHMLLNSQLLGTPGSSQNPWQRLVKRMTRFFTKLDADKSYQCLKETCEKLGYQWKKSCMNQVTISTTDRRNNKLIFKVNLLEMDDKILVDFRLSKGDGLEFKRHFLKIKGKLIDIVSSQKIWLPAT

[15] = target: T6, Serine/threonine-protein kinase Chk1 (Homo sapiens); details: at 10 µM
[16] = target: Casein kinase I isoform gamma-1 (Homo sapiens) (UniProt Q9HCP0); details: at 10 µM
Sequence of Casein kinase I isoform gamma-1 (Homo sapiens) (Q9HCP0 whole entry, looked up, canonical isoform): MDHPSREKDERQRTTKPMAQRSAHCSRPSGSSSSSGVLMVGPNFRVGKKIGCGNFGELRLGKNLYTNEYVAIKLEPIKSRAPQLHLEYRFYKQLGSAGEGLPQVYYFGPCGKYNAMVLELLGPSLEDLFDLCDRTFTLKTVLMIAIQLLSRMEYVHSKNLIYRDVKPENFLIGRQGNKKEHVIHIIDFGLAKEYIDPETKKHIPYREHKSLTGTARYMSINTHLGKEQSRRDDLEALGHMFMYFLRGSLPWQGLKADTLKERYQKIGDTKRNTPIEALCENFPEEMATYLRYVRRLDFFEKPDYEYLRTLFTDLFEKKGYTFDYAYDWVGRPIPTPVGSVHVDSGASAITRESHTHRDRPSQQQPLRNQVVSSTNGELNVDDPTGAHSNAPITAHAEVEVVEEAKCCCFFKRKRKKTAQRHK

[17] = target: T4, CDK3/cyclin E (Homo sapiens); details: at 1 µM
[18] = target: Serine/threonine-protein kinase Chk2 (Homo sapiens) (UniProt O96017); details: at 1 µM
Sequence of Serine/threonine-protein kinase Chk2 (Homo sapiens) (O96017 whole entry, canonical isoform): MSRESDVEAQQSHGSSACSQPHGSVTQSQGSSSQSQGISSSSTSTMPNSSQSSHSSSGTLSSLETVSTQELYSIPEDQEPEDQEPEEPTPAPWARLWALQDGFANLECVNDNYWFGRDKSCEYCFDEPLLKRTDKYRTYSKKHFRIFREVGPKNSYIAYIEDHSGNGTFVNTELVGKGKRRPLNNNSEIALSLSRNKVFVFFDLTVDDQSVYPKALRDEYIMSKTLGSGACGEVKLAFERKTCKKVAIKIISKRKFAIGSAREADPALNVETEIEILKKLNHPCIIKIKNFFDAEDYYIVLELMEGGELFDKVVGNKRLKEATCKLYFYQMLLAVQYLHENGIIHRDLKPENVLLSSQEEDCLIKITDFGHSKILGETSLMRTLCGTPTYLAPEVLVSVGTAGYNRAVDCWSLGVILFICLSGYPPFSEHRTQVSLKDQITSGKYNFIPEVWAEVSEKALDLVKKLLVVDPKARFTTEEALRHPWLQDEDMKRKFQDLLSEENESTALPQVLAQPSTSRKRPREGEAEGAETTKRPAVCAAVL

[19] = target: Serine/threonine-protein kinase Chk2 (Homo sapiens) (UniProt O96017); details: at 10 µM
[20] = target: Casein kinase I isoform gamma-1 (Homo sapiens) (UniProt Q9HCP0); details: at 1 µM

T3 sequence (Q00535 whole entry, canonical isoform): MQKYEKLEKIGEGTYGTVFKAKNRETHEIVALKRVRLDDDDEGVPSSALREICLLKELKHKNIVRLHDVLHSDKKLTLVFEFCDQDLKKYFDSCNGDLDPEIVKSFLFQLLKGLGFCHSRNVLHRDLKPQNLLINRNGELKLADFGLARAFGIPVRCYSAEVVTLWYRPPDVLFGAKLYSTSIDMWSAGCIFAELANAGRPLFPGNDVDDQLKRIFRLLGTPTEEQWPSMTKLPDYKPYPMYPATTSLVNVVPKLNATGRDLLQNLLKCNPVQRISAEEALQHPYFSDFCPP
T3 sequence (Q15078 99-307 partner limits assumed): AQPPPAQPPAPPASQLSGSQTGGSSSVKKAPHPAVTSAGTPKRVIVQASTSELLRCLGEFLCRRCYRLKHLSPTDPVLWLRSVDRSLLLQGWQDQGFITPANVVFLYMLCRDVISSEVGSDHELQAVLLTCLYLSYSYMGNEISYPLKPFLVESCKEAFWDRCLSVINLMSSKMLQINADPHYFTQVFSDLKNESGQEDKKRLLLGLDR

SMILES	residual activity [1]	residual activity [2]	residual activity [3]	residual activity [4]	residual activity [5]	residual activity [6]	residual activity [7]	residual activity [8]	residual activity [9]	residual activity [10]	residual activity [11]	residual activity [12]	residual activity [13]	residual activity [14]	residual activity [15]	residual activity [16]	residual activity [17]	residual activity [18]	residual activity [19]	residual activity [20]
O=C1c2ccccc2-c2nc3nnnn3nc21	103%	101%	129%																	
CN[C@@H]1C[C@H]2O[C@@](C)([C@@H]1OC)n1c3ccccc3c3c4c(c5c6ccccc6n2c5c31)C(=O)NC4				2%	77%	46%														
c1cc(-c2cnn3cc(-c4ccc(OCCN5CCCCC5)cc4)cnc23)ccn1	68%	11%	9%	10%	21%	3%	41%	55%	73%	19%	50%	35%	5%	101%	87%	63%				
O=C1NC(=O)c2c1c1c3ccccc3n3c1c1c2c2ccccc2n1C1CCC3O1	95%	76%		86%	75%	75%	41%	73%	75%	65%		71%	66%	25%	20%		46%	26%	24%	
O=[N+]([O-])/C=C/c1ccc2c(c1)OCO2	99%	98%	119%	106%	98%	113%	88%	97%	91%	96%	81%	112%	100%	85%	101%		87%	85%	85%	83%
COC(=O)[C@@]1(O)C[C@H]2O[C@]1(C)n1c3ccccc3c3c4c(c5c6ccccc6n2c5c31)C(=O)NC4	15%	4%	16%	1%	79%	37%	2%	4%	3%	1%	55%	10%	2%	1%	-1%	57%	27%	3%	1%	93%
CCn1cnc2c(Nc3cccc(Cl)c3)nc(N[C@@H]3CCCC[C@@H]3N)nc21	82%	31%	-1%	0%	89%	51%	0%	1%	0%	-1%	5%	8%	0%	83%	28%	6%	6%	59%	12%	30%
O=c1[nH]c2ccccc2n1C1CCN(Cc2ccc(-c3nc4cc5[nH]cnc5cc4nc3-c3ccccc3)cc2)CC1	105%	103%	85%	77%	84%	53%	82%	95%	100%	104%	98%	104%	105%	102%	88%	62%	105%	95%	87%	90%
COc1cc2ncnc(Nc3ccc(OCc4ccccc4)cc3)c2cc1OC	117%	100%	96%	83%	77%	79%	100%	106%	111%	102%	88%	100%	87%	101%	87%	95%	110%	8%	3%	95%
O=C1Nc2ccc3ncsc3c2/C1=C/c1c[nH]cn1	10%	4%	3%	0%	23%	4%	-1%	1%	1%	-1%	15%	5%	3%	35%	8%	28%	1%	50%	15%	70%
COc1ccc2c(c1)/C(=C/c1cnc[nH]1)C(=O)N2			18%	0%	81%	37%		0%	0%	0%	67%	32%	7%	77%	30%	67%		67%	25%	
N/C(=N\[N+](=O)[O-])N/N=C\c1ccc(-c2cccc([N+](=O)[O-])c2)o1				86%	80%	76%	81%									82%		91%	75%	88%
CC(C)(C)c1cc(C=C(C#N)C#N)cc(Br)c1O	113%	101%		113%	99%	48%	103%	107%	96%					105%	105%	97%	109%	96%	99%	104%
CCc1nc(-c2ccc(OC)cc2)[nH]c1-c1ccncc1					74%	37%		101%	109%								102%			
COc1cc(OC)c(/C=C2\C(=O)Nc3ccccc32)c(OC)c1	90%	77%	84%	85%	37%	6%	78%	88%	99%	77%	90%	94%	48%	88%	81%	70%	84%	89%	78%	101%
C[S+]([O-])c1ccc(-c2nc(-c3ccc(F)cc3)c(-c3ccncc3)[nH]2)cc1 (stereo not given)	116%	111%	100%	121%			93%	117%	120%	100%	118%	98%	108%	104%	97%	61%	108%	90%	90%	119%
CC(C)[C@H](CO)Nc1nc(Nc2cccc(Cl)c2)c2ncn(C(C)C)c2n1	98%	44%	1%	0%	74%	23%	3%	0%	1%	0%	17%	23%	5%	99%	86%	1%	14%	96%	38%	10%
COc1cc2nccc(Oc3ccc(NC(=O)Nc4cc(C)on4)c(Cl)c3)c2cc1OC												76%								
COc1ccc2c(c[n+](C)c3c4cc5c(cc4ccc23)OCO5)c1OC		82%					85%		89%	91%	87%			86%	99%	71%		73%	90%	80%

— ChEMBL document CHEMBL2218924, “A broad activity screen in support of a chemogenomic map for kinase signalling research and drug discovery” (Biochem J, 2013)
